Our source for the outcome and AC50 values is PubChem BioAssay (EPA / NIEHS).

Activity calls are given as the source filed them. The calls were made as follows: active = hit-call score of the fitted dose curve at least 0.9, where 1 is the maximum; inactive = score below 0.9.

A short description of the assay: ATG_RORE_CIS: Attagene CIS-FACTORIAL HepG2 Assay for human RAR-related Orphan Receptor Element (RORE) (AID 2282959). As to conditions: HepG2 Attagene cis-factorial RORE reporter, mRNA; actives raise or lower the signal. As to the method:
ATG_CIS is a cell-based, multiplexed-readout assay that uses HepG2, a human liver cell line, with measurements taken at 24 hours after chemical dosing in a 24-well plate.ATG_RORE_CIS is one of 52 assay component(s) measured or calculated from the ATG_CIS assay. It is designed to make measurements of mRNA induction, a form of inducible reporter, as detected with fluorescence intensity signals by Reverse transcription polymerase chain reaction (RT-PCR) and Capillary electrophoresis technology.Data from the assay component ATG_RORE_CIS was analyzed into 1 assay endpoint. This assay endpoint, ATG_RORE_CIS, was analyzed with bidirectional fitting relative to DMSO as the negative control and baseline of activity. Using a type of inducible reporter, measures of mRNA for gain or loss-of-signal activity can be used to understand the reporter gene at the transcription factor-level as they relate to the gene RORA and RORB and RORC. Furthermore, this assay endpoint can be referred to as a primary readout, because this assay has produced multiple assay endpoints where this one serves a reporter gene function. To generalize the intended target to other relatable targets, this assay endpoint is annotated to the nuclear receptor intended target family, where the subfamily is orphan.
Human liver HepG2 cells are transiently transfected with multiple reporter transcription units (MRTUs) in 6-well plates using FuGene 6 reagent (Roche; 3 ml FuGene/1 mg DNA). The MRTU constructs are regulated by a cis-regulating element (promoter). […] A major difference between the CIS and TRANS system is that in CIS activities of endogenous TFs are measured, whereas the TRANS assay evaluates changes in activities of exogenous, chimeric NR-Gal4 proteins. […] At the end of 24 hour incubation, total RNA was isolated using TriZol reagent (Invitrogen). The isolated RNA is then reverse-transcribed using oligo(dT) primer and Mo-MLV reverse transcriptase (Invitrogen) with DNAse I (Ambion) treatment for 30 min. The one-tenth of the produced cDNA was amplified by PCR using Taq DNA polymerase (Invitrogen) and two reporter sequence-specific primers. The PCR products were fluorescently labeled by primer extension with 6-arboxyfluorescein (6-FAM) 5'-labeled reporter sequence-specific primer (2 min at 95 C, 20 s at 68 C and 10 min at 72 C) and these products were digested with 5U of HpaI (New England Biolabs) for 2h at 37 C. The fragments were purified using Qiaquick PCR columns (Qiagen), analyzed on an ABI 3130xL genetic analyzer (Applied Biosystems) with peak positions identified by using a set of X-rhodamine (ROX)-labeled MapMarker1000 molecular weight standards (BioVentures). The raw capillary electrophoresis data was processed using Attagraph software (Attagene).
As for `ClCCCCl`, the compound was classed as inactive.

As for `CCOc1cc(C=O)ccc1O`, the call was inactive. Still for that read-out and setting: the same measure for `O=NN1CCOCC1`: “inactive”; for `CC(C)(C1CCC(O)CC1)C1CCC(O)CC1` (stereo not given): “inactive”; for `CCCSP(=S)(OCC)Oc1ccc(SC)cc1` (stereo not given): “inactive”. The same measure, in the same setting: for `O=[N+]([O-])c1ccc(Cl)c([N+](=O)[O-])c1` the value was “inactive”; for `O=C/C(Cl)=C(/Cl)C(=O)O`, “inactive”; for `C=CC(F)(C(F)(F)F)C(F)(F)C(F)(F)F` (stereo not given), “inactive”. Take `Clc1cc(C(Cl)(Cl)Cl)cnc1Cl`: the compound was called inactive. Same read-out and setting: for `CCCCCCCCCCCCCl` the value was “inactive”; for `O=C(O)CC(O)(CC(=O)O)C(=O)O`, “inactive”; for `CC(C)(C#N)N=NC(C)(C)C#N`, “inactive”. Still for that read-out and setting: the same measure for `c1ccc(-c2cccc(-c3ccccc3)c2)cc1`: “inactive”. Still for that read-out and setting: the same measure for `O=CCCl`: “inactive”; for `CCCSP(=S)(OCC)Oc1ccc(Cl)cc1Cl` (stereo not given): “inactive”; for `COCC(=O)N(c1c(C)cccc1C)[C@H](C)C(=O)OC`: “inactive”. As for `C=CCc1ccccc1O`, the outcome was inactive.

As to `COC(=O)c1cc(Oc2ccc(Cl)cc2Cl)ccc1[N+](=O)[O-]`, the AC50 is 16.6 µM (active). On the same count and under the same terms, for `CCOCn1c(-c2ccc(Cl)cc2)c(C#N)c(Br)c1C(F)(F)F` the value was 3.54 µM (active). Take `CC(O)(CS(=O)(=O)c1ccc(F)cc1)C(=O)Nc1ccc(C#N)c(C(F)(F)F)c1` (stereo not given): the compound was classed as inactive. `Fc1cccc(Cl)c1CCl`: the result was inactive. On the same count and under the same terms, for `N#Cc1ccccc1Cl` the value was “inactive”. The same measure, in the same setting: the same measure for `C1CCC(C2CCCCC2)CC1`: “inactive”. Still for that read-out and setting: the same measure for `C#C[C@]1(O)CC[C@H]2[C@@H]3CCC4=CC(=O)CC[C@]4(C)[C@H]3CC[C@@]21C`: “inactive”. Consider `Brc1c(Br)c(Br)c(Oc2c(Br)c(Br)c(Br)c(Br)c2Br)c(Br)c1Br`, for which the compound was called inactive. Same read-out and setting: for `CN(N=O)c1ccc([N+](=O)[O-])cc1` the value was “inactive”.

Consider `CCC[CH2][Sn]([Cl])([Cl])[CH2]CCC`, for which the AC50 was 0.584 µM (active).

For the compound `CC1CC(=O)O1` (stereo not given), the result was inactive. As for `Cc1cc(Cl)ccc1N`, the compound was classed as inactive.

Turning to `CC(C)(COCC1CO1)COCC1CO1` (stereo not given), the compound was classed as inactive. As for `C[C@@H]1O[C@@H](O[C@H]2C[C@@H](O)[C@]3(CO)[C@H]4[C@H](O)C[C@]5(C)[C@@H](C6=CC(=O)OC6)CC[C@]5(O)[C@@H]4CC[C@]3(O)C2)[C@H](O)[C@H](O)[C@H]1O`, the outcome was inactive.

Consider `CCOP(=S)(OCC)Oc1ccc(Cl)cc1Cl`, for which the result was inactive. Still for that read-out and setting: the same measure for `C=C(C)C(=O)OCCCCOC(=O)C(=C)C`: “inactive”; for `O=C(Cc1ccccc1)OCCc1ccccc1`: “inactive”; for `OC[C@@H](O)[C@H]1O[C@@H]2O[C@H](C(Cl)(Cl)Cl)O[C@@H]2[C@H]1O`: “inactive”. Still for that read-out and setting: for `Cc1cc(-c2cc(C)c(N)c(C)c2)cc(C)c1N` the value was “inactive”; for `CC1(C)[C@H](C(=O)O[C@H](C#N)c2cccc(Oc3ccccc3)c2)[C@@H]1/C=C(\Cl)C(F)(F)F`, “inactive”. For the compound `COP(=S)(OC)Oc1cc(Cl)c(I)cc1Cl`, the AC50 is 15 µM (active). As to `CCC[N+](CCC)(CCC)CCC`, the call was inactive. The same measure, in the same setting: the same measure for `C=C(C)C(=O)OCC(CC)CCCC` (stereo not given): “inactive”.

The term AC50 denotes the midpoint of the concentration-response curve, whichever way the signal moves.
